This note sets out measurements from PubChem BioAssay AID488899 (Broad Institute, 2010).

In all, about 330,000 compounds went through this assay and about 2,800 (0.85%) were called active. The sample as a whole holds a higher share of actives than the screen did. Unmarked numbers belong to inactive results.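 How the source made its calls: active means mean inhibition across replicates of 60% or more, whatever share of single replicates reaches that level; inconclusive means some that reach 60%, reason not given; inactive means mean inhibition across replicates below 60%.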

The assay can be described thus: inhibitors of MITF-dependent TRPM1 promoter reporter, primary screen, cell-based, SK-MEL-5, single point, luciferase (AID 488899). The settings on record: SK-MEL-5 TRPM1 promoter luciferase, 24 h; at 12.5 µM; hits give high values.
For `Cc1nc(-c2nnc(SCC(=O)Nc3cc(C(F)(F)F)cc(C(F)(F)F)c3)n2C)cs1`, the inhibition (usually the drop in the measured response relative to a control, in per cent) is 6.42%.
The result for `Cc1cccc(N(C(=O)Cn2nnc(-c3ccc(C)o3)n2)C(C(=O)NC2CCCC2)c2ccncc2)c1` (stereo not given) reads 3.32%; that for `CCOc1cc(N2CCOCC2)c(OCC)cc1NC(=O)c1ccc(C)s1`, 4.27%.
Regarding `N#CC1(Nc2ccc(-c3ccc(Cl)cc3)cc2)CCCC1`, the inhibition is -58.9%.
The result for `CC(C)(C)n1nc2c(c1NC(=O)c1ccc(S(=O)(=O)N3CCCC3)cc1)CS(=O)C2` (stereo not given) reads -11.4%.
The result for `C=CCNc1nnc(SCC(=O)N2CCCCC2)c2ccccc12` reads 11.5%; that for `Cc1ccc(CN(Cc2cccnc2)C(=S)Nc2cc(Cl)ccc2C)cc1`, 1.58%.
To `Cc1cc(NC(=O)C(C)SCC(=O)Nc2cccc(S(=O)(=O)N3CCCCCC3)c2)no1` (stereo not given) belongs 18.1%; to `CCOc1ccc(CN2CCNC(=O)C2CC(=O)NCCCC2CCCC2)cc1` (stereo not given), -18.3%.
As to `COc1ccc(OC)c(Cc2cnc3nc(N)nc(N)c3c2C)c1`, the inhibition was 8.03%.
Turning to `COc1ccccc1-c1nnc2n1N=C(c1ccc(OC(F)F)c(OCC3CC3)c1)CS2`, the inhibition is -4.86%.
On to `O=S(=O)(NCCNS(=O)(=O)c1ccccc1)c1ccccc1`, for which the inhibition is 11.2%.
The result for `COc1ccc(C(=O)NCC(=O)N/N=C/c2ccc([N+](=O)[O-])o2)cc1OC` reads 10.3%; that for `CCc1nn(-c2cc(Oc3cccc4ccccc34)nc(-c3ccccc3)n2)c(N)c1C#N`, 86.1% (active).
Consider `CCc1nc(Nc2ccc(NC(C)=O)cc2)c2oc3ccccc3c2n1`, for which the inhibition is 5.96%.
The result for `CC(=O)/C(=N\Nc1ccc(Cl)cc1Cl)Sc1cccc2cccnc12` reads 65.6% (active); that for `COC(C[C@H](O)CC(=O)COCc1ccccc1)OC`, -3.12%.
To `NC(=O)C1(N2CCCCC2)CCN(C(=O)c2ccc(C#Cc3ccccc3)o2)CC1` belongs 10.7%; to `Cc1ccc(C(=O)NC(=S)Nc2ccc3[nH]c(=O)[nH]c3c2)cc1C`, 3.06%; to `COc1ccc(C(CCNCc2ccccc2F)c2ccc(F)cc2)cc1` (stereo not given), -10.4%.
To `COc1ccc(CCN2CC(C(=O)OCC(=O)NCc3ccccc3Cl)CC2=O)cc1OC` (stereo not given) belongs -2.95%; to `CCOc1cc(N2CCOCC2)c(OCC)cc1NC(=O)COc1cccc(Cl)c1`, 0.482%.
For the molecule `Cn1c(=O)n(C)c2cc(S(=O)(=O)N3CCCc4ccccc43)ccc21`, the inhibition was 0.873%.
Consider `CCc1ccc(CNC(=O)C2CCN(c3nnc(C)c4c(C)n(-c5ccc(C)cc5)nc34)CC2)cc1`, for which the inhibition was 96.1% (active).
As to `COc1cc2c(cc1O)C(SC)=NC(C)(C)C2`, the inhibition was 73.8% (active).
The result for `C[C@H](CO)N1C[C@H](C)[C@H](CN(C)CC2CC2)Oc2ccc(NC(=O)CCN3CCOCC3)cc2C1=O` reads -4.39%; that for `COC(=O)c1sccc1NC(=S)Nc1ccc(C)cc1`, -74.3%.
The result for `COC(=O)Cn1nc(-c2ccccc2)c2cc(Cl)ccc21` reads -4.99%; that for `Cc1cc(C(=O)N/N=C/c2cc([N+](=O)[O-])cc(C)c2O)n[nH]1`, 11.2%.
With `O=C(CC1Sc2ccccc2NC1=O)NNc1ccc(Cl)c(Cl)c1` (stereo not given), the inhibition was -0.562%.
`CCOC(=O)N1CCN(S(=O)(=O)c2cc3c(cc2C)NC(=O)CO3)CC1`: the inhibition is 2.83%.
To `O=C(NNC(=O)c1ccc2ccccc2c1)c1ccc(Cl)cc1` belongs 10.1%.
For `CCOc1ccc(N/C=C/C(=O)c2ccccc2)cc1`, the inhibition was 8.94%.
The result for `Cc1ccc(/C=C2/SC(=S)N(CCC(=O)NCCCN3CCOCC3)C2=O)cc1` reads -20.1%; that for `COc1cccc2sc(N(CCCN(C)C)C(=O)C(c3ccccc3)c3ccccc3)nc12`, 71.9% (active).
The result for `O=C(NCC1(N2CCCCC2)CCCCC1)c1cccc(S(=O)(=O)Nc2ccccc2Cl)c1` reads -26.7%; that for `CCn1nnc2cc(C(=O)Nc3ccc(C(=O)OC(C)C)cc3)ccc21`, 21.6%; that for `CC1=Nn2c(nnc2-c2ccccc2)SC1`, -0.377%.
For `CCOC(=O)C1(Cc2ccccc2C)CCCN(S(C)(=O)=O)C1` (stereo not given), the inhibition is 0.048%.
The result for `COc1ccccc1-n1nnnc1S(=O)(=O)Cc1ccc(Cl)cc1` reads 73.6% (active); that for `COc1cc(C#Cc2ccc3cc(CCCO)oc(=O)c3c2)cc(OC)c1`, -11.2%; that for `CC1CCCN(C(=O)CN2C(=O)c3ccccc3S2(=O)=O)C1` (stereo not given), 11.4%.
Turning to `CC(=O)Oc1c(C(=O)c2nnc(C)o2)c(=O)n(Cc2ccccc2)c2ccccc12`, the inhibition is 66% (active).
To `CCOC(=O)N1CCN(C(=O)C2CCCN(c3ncnc4c3sc3cccc(F)c34)C2)CC1` (stereo not given) belongs 28.8%.
To `Cc1ccc(/C=N/NC(=O)C2=NNC(c3ccccc3)(c3ccccc3)C2)c(O)c1` belongs 76.5% (active); to `COC(=O)COc1ccc2c(=O)c(Oc3ccccc3Br)coc2c1`, -0.261%.
Take `O=C(c1ccccc1)N1CCN(c2ccc([N+](=O)[O-])c(NCc3ccco3)c2)CC1`: the inhibition was 5.6%.
To `CN(C)CCCN(C(=O)c1ccc(S(=O)(=O)N2CCCCCC2)cc1)c1nc2ccc(Br)cc2s1` belongs 92.8% (active).
As for `CN(C)Cc1c(C(=O)N/N=C/c2ccccc2OCc2ccc(F)cc2)nnn1-c1nonc1N`, the inhibition was -15.2%.
The result for `CC(C)(C)c1nnc2sc(SCC(O)=C(C#N)c3nc4ccccc4[nH]3)nn2c1=O` reads -7.27%; that for `Cc1ccccc1-n1nc(C)c2c1N=C1C(Cl)=CC(Cl)=CN1C2c1ccc(C(=O)O)cc1` (stereo not given), 5.65%; that for `O=C1NC(c2ccc(-c3ccccc3[N+](=O)[O-])o2)C(C(=O)c2ccc(Cl)cc2)C(O)(C(F)(F)F)N1` (stereo not given), 12.2%.
Consider `COc1cc(/C=C2\Oc3ccc(C#Cc4ccc(O)cc4)cc3C2=O)cc(OC)c1`, for which the inhibition is 73.1% (active).
The result for `COc1ccc(NC(=O)COC(=O)c2ccncc2)c(OC)c1` reads -6.34%; that for `N#Cc1ccc(Oc2ccc(C(F)(F)F)cc2NC(=O)c2ccc(F)cc2)cc1`, -2.39%.
To `O=C(CN1CCc2ccccc2C1)Nc1cccc(S(=O)(=O)N2CCOCC2)c1` belongs 4.73%; to `CCCCN1CC(CO)Oc2cccc(F)c2S1(=O)=O` (stereo not given), 0.622%; to `CC(C)(C)n1nc(Cc2cccc3ccccc23)c(C#N)c1N`, 4.42%.
To `Cc1ccc(S(=O)(=O)CC(=O)Nc2nnc(C)s2)cc1` belongs 7.41%; to `CCC1SC(CC)C(=O)N(CC(=O)NC2CCCCC2)C1=O` (stereo not given), 13.1%.
Take `Cc1ccc2c(O)c(Cc3ccccc3)c(=O)[nH]c2n1`: the inhibition is 2.8%.
Take `CN(c1ccc2nc3ccccc3c(=O)n2n1)C1CCCCC1`: the inhibition was 84.7% (active).
As for `CCC(=C/c1sc2ccc3ccccc3c2[n+]1C)/C=C1\Sc2ccc3ccccc3c2N1C`, the inhibition is 77.8% (active).
The result for `N#CC1=C(N)Oc2cc(N)ccc2C1c1ccccc1` (stereo not given) reads 23.5%; that for `COCCn1c(=NC(=O)c2ccccc2[N+](=O)[O-])sc2cc(S(C)(=O)=O)ccc21`, -52%.
On to `O=C(NCCc1ccccc1)c1cccc(NC(=O)c2ccccc2)c1`, for which the inhibition was -26.7%.
Regarding `CCN(CC)S(=O)(=O)c1ccc(N2CCOCC2)c(NC(=O)c2ccc(=O)n(C)n2)c1`, the inhibition was 2.54%.
The result for `Cc1cccc(NC(=O)c2nc(S(=O)(=O)Cc3ccccc3)ncc2Cl)c1` reads 70.8% (active); that for `CC(OC(=O)CNC(=O)c1ccc(Cl)c([N+](=O)[O-])c1)C(=O)NCc1ccco1` (stereo not given), -4.83%; that for `Cc1cccc(/C(N)=N/OC(=O)c2ccccc2Cl)c1`, -7.17%.
The result for `C/C(=N\NC(=O)c1ccoc1C)c1ccccc1O` reads -21.6%.
On to `CC(C)c1nc2oc3c(N4CCN(C)CC4)ncnc3c2c2c1CCC2`, for which the inhibition is 5.53%.
Take `Cc1oc2c(C)c3oc(=O)c(CC(=O)N[C@@H](CC(C)C)C(=O)N[C@@H](Cc4ccccc4)C(=O)O)c(C)c3cc2c1C`: the inhibition was 9.54%.
To `NC(N)=Nc1nc(-c2ccccc2)c2cc(Cl)ccc2n1` belongs 85.2% (active).
As for `O=C(CN1CCOc2ccccc21)N1CCC(Cc2ccccc2)CC1`, the inhibition was 5.49%.
With `O=C1C(Cl)=C(Oc2ccccc2)C(=O)c2ccccc21`, the inhibition was 89.7% (active).
To `CSc1ccccc1NC(=O)c1cnc2sc(C)cn2c1=O` belongs -128%; to `CC(C)(C)OC(=O)NC(Cc1ccccc1)C(=O)NC(CSC1CCCCO1)C(=O)NN` (stereo not given), -5.98%; to `CN(C(=O)c1cc2c(=O)n3ccccc3nc2s1)C1CCCCC1`, -36.7%.
To `COc1ccc(OC)c(-c2c(=O)n(OCc3ccccc3Br)c3ccccc3[n+]2[O-])c1` belongs 15.9%; to `O=C(O)c1cc(S(=O)(=O)N(Cc2ccccc2)c2cccc(C(F)(F)F)c2)ccc1Cl`, 11.3%; to `O=C(/C=C/Sc1ncn[nH]1)c1ccc(Cl)cc1`, 90.5% (active).
`Cc1ccc(NC(=S)NC(NC(=O)Cc2cccc3ccccc23)C(Cl)(Cl)Cl)cc1` (stereo not given): the inhibition was 36%.
The result for `CC[C@]1(O)C[C@@H]2CN(CCc3c([nH]c4ccccc34)[C@@](C(=O)OC)(c3cc4c(cc3OC)N(C)[C@H]3[C@@](O)(C(=O)OC)[C@H](OC(C)=O)[C@]5(CC)C=CCN6CC[C@]43[C@@H]65)C2)C1` reads 62.2% (active); that for `CN(CC(=O)NCCc1ccc(F)cc1)CC(=O)Nc1ccc(F)c(F)c1F`, 19.3%.
To `O=C(NCC(=O)N1CCCCCCC1)c1ccccc1Cl` belongs -25.1%; to `Cc1cccc(NC(=O)c2nc[nH]c2C(=O)NCC(=O)OCc2ccccc2)c1`, -4.1%.
The result for `C#CCOCCOCCOCCNc1nc(N2CCN(C(=O)CCCCCCCCCCNC(=O)[C@H](CCCCN)n3cc(C)nn3)CC2)nc(N2CCN(C(=O)CCCCCCCCCCNC(=O)[C@H](CO)n3cc(CCCSC)nn3)CC2)n1` reads 47.5%; that for `c1ccc2cc3c(NCCN4CCOCC4)ccnc3cc2c1`, 80.4% (active).
Take `COc1ccc(C2=NN(c3nc4ccccc4s3)C(=O)C2)cc1`: the inhibition was 19.7%.
Regarding `Cc1c(Cl)c([N+](=O)[O-])nn1Cc1ccc(C(=O)N/N=C\c2cc(Cl)ccc2O)o1`, the inhibition was 65.8% (active).
To `Oc1ccccc1CN1CCN(C(c2ccccc2)c2ccccc2)CC1` belongs 5.95%; to `Nc1nonc1-n1nnc(C(=O)N/N=C/c2cc(Br)ccc2O)c1CSC1=NCCS1`, 17.4%; to `Clc1ccc(C[n+]2cc(-c3ccc(Cl)cc3)n3c2CCC3)cc1`, 47.5%.
For `CC(C)OCCCNC(=O)CN1C(=O)/C(=C/c2ccccc2F)Oc2ccccc21`, the inhibition was 8.17%.
